Data reported in ChEMBL document CHEMBL4513216, “Probing the Open Global Health Chemical Diversity Library for Multistage-Active Starting Points for Next-Generation Antimalarials” (ACS Infect Dis, 2020).
Out of some 69,000 compounds screened, about 8,600 (12%) showed an effect of 50% or more. For the sample, strong results were picked, then their nearest neighbours and some compounds at random.

Each compound was assayed on Plasmodium berghei (assay: Screen against P. berghei liver stage (PbLuc), transformed with Luciferase, at 10uM). Details: tested at 10 uM.
Type: functional, HepG2
`CC(NC(=O)N(C)CCOc1ccccc1F)c1nncn1C` (stereo not given) showed an INHIBITION of 7.08%.
`CCN1CCN(Cc2coc(-c3cccc(F)c3)n2)CC1` was tested, and the INHIBITION was 65.2%.
`CCn1ncc2c1C(COCC1CC1)CN(c1ccncn1)C2` (stereo not given) was tested, and the INHIBITION was -15.1%.
`CCCn1nc2c(cc1=O)CN(CCCS(N)(=O)=O)CC2` showed an INHIBITION of 47.6%.
Compound `Cc1cc(C(=O)N2C[C@@H]3OCCN(CCN4CCCC4)[C@@H]3C2)c(C)o1` has an INHIBITION of 32.2%.
Compound `COCCn1c(=O)n(Cc2cccc(F)c2F)c2cc(C(=O)O)ccc21` has an INHIBITION of 55%.
`CCN(CCC(=O)OC)S(=O)(=O)c1cnc2c(c1)c(C)nn2C` gave an INHIBITION of 35.1%.
With `Cc1ccc(CN(C)CC2(O)CCCN(C)C2)o1` (stereo not given) the INHIBITION was -12.7%.
Work on `Cc1csc(C2CCCCN2C(=O)CN(C)C(C)C)n1` (stereo not given) yielded an INHIBITION of -19.9%.
`CC(C)(C)C(=O)NCCc1cc(N2CCOCC2)nc(NC2CC2)n1` was tested, and the INHIBITION was 30.15%.
`CC(C)(C)c1cc(C[C@H]2CNCC[C@H]2CC(=O)Nc2ccccc2)no1` gave an INHIBITION of 44.4%.
For `O=C(O)CSc1nnc(-c2cn[nH]c2)n1-c1ccccc1C(F)(F)F`, the INHIBITION was 90.8%.
`CNC(=O)C1CCCCN1C(=O)Cc1csc(-c2ccc(C)o2)n1` (stereo not given) was tested, and the INHIBITION was -7.72%.
`OCCN(Cc1ccccc1)Cc1nc(-c2ccc3c(c2)OCO3)no1` showed an INHIBITION of 35.1%.
With `CN1CCN(C(=O)NCCc2ccc(F)cc2)[C@H]2CS(=O)(=O)C[C@H]21` the INHIBITION was 52.2%.
Compound `Fc1cccc(CN2C[C@@H]3COC[C@]3(COCc3ccncc3)C2)c1` has an INHIBITION of 49.7%.
Compound `CN(C)C(=O)C1CCCN1c1ccnc2ccsc12` (stereo not given) has an INHIBITION of 1.75%.
`O=C(CSCC1CC1)N1CCCC2(CCC(=O)N(CC3CC3)C2)C1` (stereo not given) showed an INHIBITION of 32.1%.
Compound `Cc1nc(N)nc(C)c1CC(=O)NCc1ccc2nonc2c1` has an INHIBITION of 61.2%.
`COCCCN(CCOC)Cc1nc2c(cnn2C)c(=O)[nH]1` was tested, and the INHIBITION was 25.1%.
`COC(=O)[C@H](C)NC(=O)c1nc(C2CC2)n(-c2ccccc2Cl)n1` showed an INHIBITION of -20.8%.
With `Cc1cc(NC(=O)Cn2ccc(-c3ccc4c(c3)OCO4)n2)n(C)n1` the INHIBITION was 13.8%.
`Cn1cc(-c2cnc(-c3ccnn3C)nc2)cc1C(=O)NC1CC1` showed an INHIBITION of 24.6%.
`CC(NC(=O)CN1CCN(c2ccncc2Cl)CC1)c1ccco1` (stereo not given) was tested, and the INHIBITION was 71.3%.
`COCC1CC2(CCN(Cc3ccncc3)CC2)CN1C(C)C` (stereo not given) was tested, and the INHIBITION was 12.6%.
In the case of `CNC(=O)C1CN(C(C)C)CCN1c1nc(C)cc(C)n1` (stereo not given), the INHIBITION is reported as 3.48%.
Work on `CN(C)CCN1C[C@@H]2CN(c3ccccc3)C[C@@H]2C1=O` yielded an INHIBITION of 53.9%.
Compound `COc1ccc(F)cc1S(=O)(=O)N1CCN(CCn2ccnc2)CC1` has an INHIBITION of 18.2%.
For `CC(C)[C@@H]1CN(C(=O)C2(c3ccccc3)CCN(C)CC2)C[C@H]1N(C)C`, the INHIBITION was 39.4%.
With `c1ccc(NCc2cn3c(n2)CN(Cc2cccnc2)CC3)nc1` the INHIBITION was 38.7%.
Compound `CC(=O)N1CCC(Cc2cnc(-n3ccnc3)cn2)CC1` has an INHIBITION of 17.1%.
With `CN(C)C[C@H]1OC[C@@H]2CCN(S(=O)(=O)c3cccs3)C[C@@H]21` the INHIBITION was 38.7%.
`CC(=O)N1CCC2(CCCN2Cc2cnn(C)c2)CC1` gave an INHIBITION of -26%.
In the case of `c1cncc(N2CC[C@@H]3CN(CC4CC4)C[C@@H]3C2)c1`, the INHIBITION is reported as 57.4%.
`Cc1cccc(C(C(=O)NC(C)(C)CN2CCCC2)N(C)C)c1` (stereo not given) gave an INHIBITION of -13.2%.
`CCN(CCc1ccccc1)Cn1nc(C)c2c(C)onc2c1=O` gave an INHIBITION of 56.1%.
For `CCn1cc(C(=O)N2CCCC3(CCC(=O)N(CCC(C)C)C3)C2)cn1` (stereo not given), the INHIBITION was -47.8%.
In the case of `Cn1nnc2c(N3CC(C(=O)NCc4cccs4)C3)ncnc21`, the INHIBITION is reported as -37.2%.
With `COCC1c2c(cnn2CC2CC2)CCN1Cc1ccc(C)o1` (stereo not given) the INHIBITION was -52.7%.
`COCCN1C(=O)CCC12CCCN(C(=O)NC(C)C)CC2` (stereo not given) showed an INHIBITION of 18.6%.
Compound `CC(C)Cc1noc(CN2CCC(NC(=O)c3cccs3)CC2)n1` has an INHIBITION of 53.5%.
`O=C(CCc1ccccc1)N1CCn2cc(CN3CCCC3)nc2C1` gave an INHIBITION of 41.4%.
`COCc1ncc(CN2CCC3(CCNCC3)CC2)cn1` was tested, and the INHIBITION was 18.5%.
Compound `Cc1nccn1CCCC(=O)N1CCCN(c2cccnn2)CC1` has an INHIBITION of 10%.
`COc1ccc(C(=O)N2CCCCC2c2ccccn2)c(OC)n1` (stereo not given) was tested, and the INHIBITION was 53.2%.
For `Cc1cc(C(=O)N2CCn3c(COCC4CCCC4)cnc3C2C)on1` (stereo not given), the INHIBITION was 37.3%.
In the case of `COc1ccc(C2CCCN2C(=O)c2cc(C(C)C)on2)cc1` (stereo not given), the INHIBITION is reported as -75.1%.
With `COc1ccc2c(c1)nc1n2[C@@H](CNCc2ccccc2)COC1` the INHIBITION was 43.1%.
`COCCn1c(-c2cccc(OC)c2)cnc1NC(=O)NC1CCCC1` was tested, and the INHIBITION was 13.5%.
In the case of `COc1ccc(CNC2CCCc3nc(N(C)C)ncc32)c(OC)c1` (stereo not given), the INHIBITION is reported as 16.7%.
For `c1ccc(CN2CCC(Cc3noc(C4CC4)n3)CC2)cc1`, the INHIBITION was 28.8%.
Compound `Cc1n[nH]c(C)c1CCC(=O)N1CCC(O)(CN2CCN(C)CC2)C1` (stereo not given) has an INHIBITION of -15.15%.
For `COc1ncccc1CNC(=O)N1CCC(CN2CCOCC2)CC1`, the INHIBITION was 29.4%.
`O=C(NCC1CC1)[C@@H]1CCO[C@@H]2CCN(Cc3ccc(F)cc3)C[C@H]21` was tested, and the INHIBITION was -10.3%.
Work on `CC(C)CNS(=O)(=O)c1ccc(C(=O)N(C)CCc2cn[nH]c2)cc1` yielded an INHIBITION of -12.4%.
